Results: PubChem BioAssay (Tox21)
Inconclusive results are not listed. The source made the active and inactive calls. Unless noted, calls follow the shape of the dose curve; as a rule, active = well fitted curve in the direction sought with a large enough effect in the repeat runs; inconclusive = weak or mixed curves; inactive = no such curve, though single readings can be large; an effect the other way counts as inactive or inconclusive.

Tests used:
[1] = qHTS assay for small molecule agonists of the p53 signaling pathway (AID 651631; calls by dose curve; also: nearly all actives have a fitted effect of over 15% in size)
How it was run: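 Stably transfected HCT-116 cells (beta-lactamase behind p53 response elements) get compounds after a 5 h settling period; 16 h later at 37 °C, FRET substrate is loaded and fluorescence read after 2 h.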

[2] = qHTS assay for small molecules that induce genotoxicity in human embryonic kidney cells expressing luciferase-tagged ATAD5 (AID 651632); also: nearly all actives have a fitted effect of over 15% in size
How it was run: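 Reporter cells (HEK293T) express luciferase-tagged ATAD5, a protein that accumulates after DNA damage. Treat 16 hr at 37C/5% CO2, add Amplite, wait 30 min at RT, and read luminescence.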

[3] = qHTS assay for small molecule agonists of the p53 signaling pathway - cell viability (AID 651633; calls by dose curve;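 also: p53RE-bla HCT reporter cells with a stable beta-lactamase p53 reporter; series mostly up to about 83 µM; nearly all actives have a fitted effect of over 30% in size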)
How it was run: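 p53RE-bla cells were treated with compound for 16 hours at 37 C. Cytotoxicity was then measured as CellTiter-Glo luminescence after 30 min at room temperature.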

[4] = qHTS assay for small molecules that induce genotoxicity in human embryonic kidney cells expressing luciferase-tagged ATAD5 - cell viability (AID 651634; calls by dose curve; also: nearly all actives have a fitted effect of over 25% in size)
How it was run: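 Seeding of 2,000 HEK293T ATAD5-luciferase cells per well preceded pin-tool compound transfer. Plates sat 15.5 hr at 37C under 5% CO2, then fluorescence was read after 30 min with CellTiter-Fluor.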

[5] = qHTS assay for small molecule disruptors of the mitochondrial membrane potential - cell viability (AID 720634; calls by dose curve;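 also: human HepG2 liver cancer cells; series mostly up to about 83 µM; nearly all actives have a fitted effect of over 20% in size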)
How it was run: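 Measuring cytotoxicity alongside mitochondrial potential, the screen quantified ATP by luminescence in HepG2 cells after 1 hr compound incubation and a 30 min room-temperature CellTiter-Glo step.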

[6] = qHTS assay to test for compound auto fluorescence at 590 nm (red) in HepG2 cells (AID 720674)
How it was run: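 Seeding: 2,000 HepG2 cells/well, MEM/10% FBS, overnight 37 C. Dosing: compound vs DMSO. Incubation: 1 hr, 37 C, 5% CO2. Read: fluorescence 540 ex/590 em, Rose Bengal sodium as red reference.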

[7] = qHTS assay to test for compound auto fluorescence at 535 nm (green) in HepG2 cells (AID 720675)
[8] = qHTS assay to test for compound auto fluorescence at 460 nm (blue) in HEK293 cells (AID 720678)
How it was run: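 Blue-channel (Ex/Em 405/460 nm) intensity measured in HEK293 cultures after overnight compound exposure at 37C; signal expressed relative to triamterene. Cells plated 2,000 per well in 10% dialyzed FBS medium and allowed 4-5 hr to attach.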

[9] = qHTS assay to test for compound auto fluorescence at 590 nm (red) in HEK293 cells (AID 720679)
How it was run: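 Red-channel autofluorescence (Ex/Em 540/590 nm; Rose Bengal sodium reference) was measured after overnight 37C, 5% CO2 exposure of attached HEK293 cells, 2,000 per well in medium with 10% dialyzed FBS.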

[10] = qHTS assay for small molecule disruptors of the mitochondrial membrane potential (AID 720635)
How it was run: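 HepG2 cells exposed to compound 1 hr at 37C, then Mito-MPS dye 30 min. Ratio read of aggregate (540/590 nm) versus monomer (490/535 nm) fluorescence.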
% is scaled to controls: 0 for no effect and ±100 for the full control effect.

CN(CCOc1ccc(NS(C)(=O)=O)cc1)CCc1ccc(NS(C)(=O)=O)cc1
inactive: outcome [1] | Potency [2] | outcome [3] | Potency [4] | outcome [5] | outcome [6] | outcome [7] | outcome [8] | outcome [9]

COCCOCCOCCOCCOCCO
inactive: outcome [1] | Potency [2] | outcome [3] | Potency [4] | outcome [5] | outcome [6] | outcome [7] | outcome [8] | outcome [9]

O=C(O)C(=O)Cc1ccccc1
inactive: outcome [1] | Potency [2] | outcome [3] | Potency [4] | outcome [5] | outcome [6] | outcome [7] | outcome [8] | outcome [9]

CCCCCCCCCCCCCC
inactive: outcome [1] | Potency [2] | outcome [3] | Potency [4] | outcome [5] | Potency [10] | outcome [6] | outcome [7] | outcome [8] | outcome [9]

C=C(C)C(=O)OCC(C)(C)COC(=O)C(=C)C
inactive: outcome [1] | Potency [2] | outcome [3] | Potency [4] | outcome [5] | outcome [6] | outcome [7] | outcome [8] | outcome [9]

CCCCN
inactive: outcome [1] | Potency [2] | outcome [3] | Potency [4] | outcome [5] | outcome [6] | outcome [7] | outcome [8] | outcome [9]

Cc1cc(Cl)c(C)cc1Cl
inactive: outcome [1] | Potency [2] | outcome [3] | Potency [4] | outcome [5] | outcome [6] | outcome [7] | outcome [8] | outcome [9]

CCCC/C=C\CCCCCCCCCC=O
inactive: outcome [1] | Potency [2] | outcome [3] | Potency [4] | outcome [5] | Potency [10] | outcome [6] | outcome [7] | outcome [8] | outcome [9]

CCCCCCCC/C=C\CCCCCCCC(=O)OCCCC
inactive: outcome [1] | Potency [2] | outcome [3] | Potency [4] | outcome [5] | fluorescence, relative to Rose Bengal [6] 0.139% [at 18.6 µM] | fluorescence, % of fluorescein control [7] -0.0204% [at 18.6 µM] | fluorescence, % of triamterene [8] -0.0584% [at 18.6 µM] | fluorescence, % of fluorescent control [9] 0.3% [at 18.6 µM]

CNS(=O)(=O)CCc1ccc2[nH]cc(C3CCN(C)CC3)c2c1
inactive: outcome [1] | Potency [2] | outcome [3] | Potency [4] | outcome [5] | outcome [6] | outcome [7] | outcome [8] | outcome [9]

CCOC(=O)c1ncn2c1CN(C)C(=O)c1cc(F)ccc1-2
inactive: outcome [1] | Potency [2] | outcome [3] | Potency [4] | outcome [5] | Potency [10] | outcome [6] | outcome [7] | outcome [8] | outcome [9]

Cc1cccc2nccnc12
inactive: outcome [1] | Potency [2] | outcome [3] | Potency [4] | outcome [5] | outcome [6] | outcome [7] | outcome [8] | outcome [9]

Cc1cccc(C)c1NC(=O)c1ccccc1C(=O)O
inactive: outcome [1] | Potency [2] | outcome [3] | Potency [4] | outcome [5] | Potency [10] | outcome [6] | outcome [7] | outcome [8] | outcome [9]

CCCCCCCCC1CCC(=O)O1 (stereo not drawn)
inactive: outcome [1] | Potency [2] | outcome [3] | Potency [4] | outcome [5] | outcome [6] | outcome [7] | outcome [8] | outcome [9]

CCCCOC(=O)c1ccccc1
inactive: outcome [1] | Potency [2] | outcome [3] | Potency [4] | outcome [5] | Potency [10] | outcome [6] | outcome [7] | outcome [8] | outcome [9]

C=C1CC/C=C(\C)CC[C@@H]2[C@@H]1CC2(C)C
inactive: outcome [1] | Potency [2] | outcome [3] | Potency [4] | outcome [5] | outcome [6] | outcome [7] | outcome [8] | outcome [9]

CCC(C)NC(N)=O (stereo not drawn)
inactive: outcome [1] | Potency [2] | outcome [3] | Potency [4] | outcome [5] | outcome [6] | outcome [7] | outcome [8] | outcome [9]

CCO[Si](CCCS)(OCC)OCC
inactive: outcome [1] | Potency [2] | outcome [3] | Potency [4] | outcome [5] | outcome [6] | outcome [7] | outcome [8] | outcome [9]

Cc1ccc(S(=O)(=O)O)c(C)c1
inactive: outcome [1] | Potency [2] | outcome [3] | Potency [4] | outcome [5] | outcome [6] | outcome [7] | outcome [8] | outcome [9]

CCCCCOC(=O)CCC
inactive: outcome [1] | Potency [2] | outcome [3] | Potency [4] | outcome [5] | outcome [6] | outcome [7] | outcome [8] | outcome [9]

CC(N)C(=O)OC(C)(C)Cc1ccc(Cl)cc1 (stereo not drawn)
inactive: outcome [1] | Potency [2] | outcome [3] | Potency [4] | outcome [5] | outcome [6] | outcome [7] | outcome [8] | outcome [9]

c1ccc2nccnc2c1
inactive: outcome [1] | Potency [2] | outcome [3] | Potency [4] | outcome [5] | Potency [10] | outcome [6] | outcome [7] | outcome [8] | outcome [9]

O=C(O)Cc1cn(-c2ccccc2)nc1-c1ccc(Cl)cc1
inactive: outcome [1] | Potency [2] | outcome [3] | Potency [4] | outcome [5] | Potency [10] | outcome [6] | outcome [7] | outcome [8] | outcome [9]

CCc1ccc(C=O)cc1
inactive: outcome [1] | outcome [3] | Potency [4] | outcome [5] | Potency [10] | outcome [6] | outcome [7] | outcome [8] | outcome [9]
